Results on 44 compounds are retold here after PMC4336329 (PLoS ONE, 2015).

Each structure is given as a SMILES string. Among all 310,000 compounds or so, about 2,200 (0.71%) showed an effect of 50% or more. Effects have a minus sign here. This is one part of a sample in which strong results are shown more often than they occur.

For the experiment, the target named is human ether-à-go-go-related gene (hERG) potassium channel (human, UniProt Q12809). Briefly: primary screen, population patch clamp on CHO cells stably expressing hERG; higher = less effect of the substance.
Chain of human ether-à-go-go-related gene (hERG) potassium channel (Q12809 whole entry, looked up): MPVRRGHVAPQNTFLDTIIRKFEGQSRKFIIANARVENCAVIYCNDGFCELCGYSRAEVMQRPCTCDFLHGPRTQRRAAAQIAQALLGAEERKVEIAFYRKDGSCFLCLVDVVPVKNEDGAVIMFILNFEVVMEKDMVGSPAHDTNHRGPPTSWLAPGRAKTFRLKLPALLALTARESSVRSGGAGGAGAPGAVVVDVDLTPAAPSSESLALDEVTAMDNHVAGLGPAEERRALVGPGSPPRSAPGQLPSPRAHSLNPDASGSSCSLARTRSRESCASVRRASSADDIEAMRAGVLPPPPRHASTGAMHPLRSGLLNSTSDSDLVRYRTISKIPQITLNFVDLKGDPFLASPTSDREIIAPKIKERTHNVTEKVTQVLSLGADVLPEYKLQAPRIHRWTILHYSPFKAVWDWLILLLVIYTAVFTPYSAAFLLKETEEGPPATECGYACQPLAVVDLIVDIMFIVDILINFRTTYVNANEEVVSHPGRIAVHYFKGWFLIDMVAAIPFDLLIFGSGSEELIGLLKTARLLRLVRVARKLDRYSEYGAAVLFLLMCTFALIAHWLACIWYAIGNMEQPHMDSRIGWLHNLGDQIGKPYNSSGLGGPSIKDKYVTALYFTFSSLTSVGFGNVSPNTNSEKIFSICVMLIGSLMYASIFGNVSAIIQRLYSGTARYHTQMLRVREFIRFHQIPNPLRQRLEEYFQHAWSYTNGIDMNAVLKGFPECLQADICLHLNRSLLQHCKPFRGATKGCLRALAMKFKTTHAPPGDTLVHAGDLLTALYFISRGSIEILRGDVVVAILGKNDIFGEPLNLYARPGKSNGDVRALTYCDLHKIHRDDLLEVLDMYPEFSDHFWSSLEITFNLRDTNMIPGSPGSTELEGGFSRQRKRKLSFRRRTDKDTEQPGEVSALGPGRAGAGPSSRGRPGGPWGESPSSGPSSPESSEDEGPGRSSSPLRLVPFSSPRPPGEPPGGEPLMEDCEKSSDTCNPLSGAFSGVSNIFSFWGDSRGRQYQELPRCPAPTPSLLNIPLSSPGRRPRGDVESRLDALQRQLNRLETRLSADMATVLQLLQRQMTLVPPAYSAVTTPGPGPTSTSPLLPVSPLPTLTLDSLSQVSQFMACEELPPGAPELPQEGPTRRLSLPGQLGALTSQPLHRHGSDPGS
For the compound `COc1ccc(N(C(=O)c2ccc(Cl)cc2)C2=CC3CCC(C2)N3C)cc1.Cl` (centres unmarked), the “hERG current change (%, negative = inhibition) at 1uM” value is -76.1%.

As to `CCOC(=O)/C=C/C(=O)Nc1ccc(S(=O)(=O)Nc2cc(C)on2)cc1`, the “hERG current change (%, negative = inhibition) at 1uM” value is 10.3%.

With `C=CCn1c(SCC(=O)Nc2sccc2C(N)=O)nc2ccc(Cl)cc2c1=O`, the “hERG current change (%, negative = inhibition) at 1uM” value was 1.53%.

`CN(C)c1cccc(/C=C(\C#N)c2ccccc2)c1`: the “hERG current change (%, negative = inhibition) at 1uM” value stood at 14.2%.

On to `CC1(C)Cc2cccc(OCC(=O)N3CCN(c4ccc(F)cc4)CC3)c2O1`, for which the “hERG current change (%, negative = inhibition) at 1uM” value is recorded as -16.2%.

With `CCCN1CCN(C(=O)c2oc3ccccc3c2NC(=O)COc2ccc(OC)cc2)CC1`, the “hERG current change (%, negative = inhibition) at 1uM” value worked out at -46.3%.

Consider `C=CCn1c(SCC(=O)NC(=O)NCC(C)C)nnc1C1CCCCC1`, for which the “hERG current change (%, negative = inhibition) at 1uM” value was 13.9%.

Consider `C=C1CC2C3CC[C@@]4(OCOC45COCO5)[C@@]3(C)C(O)CC2[C@@]2(C)CCC(=O)C=C12` (some centres unmarked), for which the “hERG current change (%, negative = inhibition) at 1uM” value was found to be 13.6%.

Take `COC(=O)c1cc(S(=O)(=O)NCC2CCN(Cc3cccc(Cl)c3)CC2)c[nH]1`: the “hERG current change (%, negative = inhibition) at 1uM” value is 5.82%.

As for `COc1ccc(CCN(Cc2cc3ccc(C)cc3[nH]c2=O)C(C)=O)cc1OC`, the “hERG current change (%, negative = inhibition) at 1uM” value was determined as -26.6%.

`OCCCNc1ncnc2sc3c(c12)CCN(Cc1ccccc1)C3`: the “hERG current change (%, negative = inhibition) at 1uM” value is reported as 7.54%.

For `COc1ccc(C)cc1S(=O)(=O)N(CC(=O)N1CCCC1)c1ccc(C)cc1`, the “hERG current change (%, negative = inhibition) at 1uM” value came out at -25.1%.

With `CS(=O)(=O)c1ccccc1C(=O)N(CCc1ccccc1)Cc1ccccc1`, the “hERG current change (%, negative = inhibition) at 1uM” value is recorded as 9.2%.

On to `Oc1c(Cl)cc(Cl)cc1C=Nc1ccc2c(c1)OCCO2`, for which the “hERG current change (%, negative = inhibition) at 1uM” value is reported as 16%.

In the case of `O=Cc1ccc(-n2nncc2-c2ccc([N+](=O)[O-])cc2)cc1`, the “hERG current change (%, negative = inhibition) at 1uM” value is -12.4%.

As to `Cc1ccc(-n2nc(C)c3c2OC(N)=C(C#N)C3c2cccs2)cc1` (centres unmarked), the “hERG current change (%, negative = inhibition) at 1uM” value was found to be 9.08%.

With `CCOc1ccccc1NC(=O)N1CCC(C(=O)c2ccc(F)cc2)CC1`, the “hERG current change (%, negative = inhibition) at 1uM” value is reported as 9.5%.

On to `COc1cccc(CNC(=O)CCC2CCCN(C/C=C/c3ccccc3OC)C2)c1` (centres unmarked), for which the “hERG current change (%, negative = inhibition) at 1uM” value is -34.5%.

`O=c1[nH]c2cc3c(cc2cc1CN(Cc1ccco1)C(=S)NCC1CCCO1)OCCO3` (centres unmarked): the “hERG current change (%, negative = inhibition) at 1uM” value was 15.1%.

As for `CCc1nnc(NC(=O)C2CCCN2C(=O)Nc2ccc(C)cc2)s1` (centres unmarked), the “hERG current change (%, negative = inhibition) at 1uM” value is recorded as 8.89%.

For `Cc1ccccc1Nc1nc(-c2sc(NC(=O)c3ccccc3)nc2C)cs1`, the “hERG current change (%, negative = inhibition) at 1uM” value amounted to 7.9%.

As for `COc1ccccc1CCCNC(=O)C1CCC(=O)N(CCc2ccc(Cl)cc2)C1` (centres unmarked), the “hERG current change (%, negative = inhibition) at 1uM” value is -3.88%.

Consider `Cc1ccccc1CSc1ccc2nnc(-c3ccccn3)n2n1`, for which the “hERG current change (%, negative = inhibition) at 1uM” value was -50.9%.

As for `COc1cccc(C(=O)N2CCN(C(=O)COc3ccc4ccccc4c3)CC2)c1`, the “hERG current change (%, negative = inhibition) at 1uM” value was -3.85%.

`CCOC(=O)C1CCN(S(=O)(=O)c2cc3c(cc2C)NC(=O)CO3)CC1`: the “hERG current change (%, negative = inhibition) at 1uM” value is -13.1%.

Turning to `N#Cc1ccc(OCC(O)CN2CCN(c3ncc(C(F)(F)F)cc3Cl)CC2)cc1` (centres unmarked), the “hERG current change (%, negative = inhibition) at 1uM” value is -81.4%.

Turning to `Br.CCCCCCCCn1c2c(c(=N)c3c1CCC3)CCCC2`, the “hERG current change (%, negative = inhibition) at 1uM” value is listed as -84.6%.

Turning to `O=C(CSCc1ccccn1)Nc1ccccc1`, the “hERG current change (%, negative = inhibition) at 1uM” value came to -0.275%.

With `CC(C)C(c1nnnn1Cc1ccccc1)N(CCCO)Cc1cc2cc3c(cc2[nH]c1=O)OCO3` (centres unmarked), the “hERG current change (%, negative = inhibition) at 1uM” value was 10.4%.

With `Cc1ccc(-c2nc(CS(=O)CC(=O)N3CCC4(CC3)OCCO4)c(C)o2)cc1` (centres unmarked), the “hERG current change (%, negative = inhibition) at 1uM” value was found to be -3.05%.

Turning to `CCCCN(C(=O)c1cc(OC)c(OC)c(OC)c1)C1=CC2CCC(C1)N2C.Cl` (centres unmarked), the “hERG current change (%, negative = inhibition) at 1uM” value is given as 8.68%.

As for `O=C1C2=C(SCCS2)C(=O)N1c1ccccc1`, the “hERG current change (%, negative = inhibition) at 1uM” value is given as 20.6%.

In the case of `Oc1ccc(N2CCN(c3ccnc4cc(Cl)ccc34)CC2)cc1`, the “hERG current change (%, negative = inhibition) at 1uM” value is 5.36%.

Turning to `Cc1nccc2c1[nH]c1ccccc12`, the “hERG current change (%, negative = inhibition) at 1uM” value came to 10.2%.

With `COc1ccc(C(=O)N2N=C(c3cccc(NS(C)(=O)=O)c3)CC2c2cccs2)cc1` (centres unmarked), the “hERG current change (%, negative = inhibition) at 1uM” value was -22.1%.

For `O=C(Nc1cnccn1)C1c2ccccc2Oc2ccccc21`, the “hERG current change (%, negative = inhibition) at 1uM” value amounted to 0.161%.

Regarding `N=c1c(C(=O)NCC2CCCO2)cc2c(=O)n3ccccc3nc2n1Cc1ccco1` (centres unmarked), the “hERG current change (%, negative = inhibition) at 1uM” value is reported as -83.1%.

In the case of `COc1ccc(/C=C(/NC(=O)c2ccccc2)C(=O)N2CCCC2)cc1`, the “hERG current change (%, negative = inhibition) at 1uM” value is 6.1%.

As for `CC(=O)c1ccc(N2CCN(c3ccccc3O)CC2)c([N+](=O)[O-])c1`, the “hERG current change (%, negative = inhibition) at 1uM” value amounted to 12.9%.

As for `Cc1oc(-c2ccc(Cl)cc2)nc1CN1CCCC(C(=O)NCc2ccco2)C1` (centres unmarked), the “hERG current change (%, negative = inhibition) at 1uM” value is -56.4%.

Regarding `Cc1oc(-c2cccc(F)c2)nc1CN1CCCCC1CCc1ccccn1` (centres unmarked), the “hERG current change (%, negative = inhibition) at 1uM” value was -89.5%.

Turning to `O=C(Nc1ccnn1C1CCN(Cc2ccccc2)CC1)C1CCCC1`, the “hERG current change (%, negative = inhibition) at 1uM” value is on record as -15.9%.

On to `Cc1cccc2[nH]c3c(N4CCN(C(=O)c5ccco5)CC4)ncnc3c12`, for which the “hERG current change (%, negative = inhibition) at 1uM” value is given as -5.77%.

`CC(=O)Oc1ccc(/C(C)=N\N2CCN(Cc3ccc(Cl)cc3)CC2)cc1`: the “hERG current change (%, negative = inhibition) at 1uM” value was determined as -16.4%.
